Results as given in PubChem BioAssay AID1852 (Sanford-Burnham Center for Chemical Genomics, 2009).
Screen size: about 2,500 compounds; about 1,100 (44%) were called active.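 Rule for the calls: active = inhibition above 50% at 4 µM in the single-point screen; inactive = inhibition of 50% or less.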 So high a share suggests a set chosen from earlier hits. The list shows a part of the results.

Experiment: blockers of TNF-a NF-kB luciferase induction – cell-based, HEK293T NF-kB-Luc, luminescence, selectivity assay for NOD1/NOD2 signaling inhibitor project, primary screen (AID 1852)
Conditions: TNF-a induced, 14 h, at 4 µM, active compounds read high

inhibition, inactive:
COc1ccc2cc3cc(C(=O)NCCc4ccc(OC)c(OC)c4)oc3nc2c1 -4.4%
C[C@@H](C(=O)NCc1ccccn1)[C@H]1C[C@]1(C)[C@H](NC(=O)OCc1ccccc1)c1ccccc1 -9%
O=C(/C=C/c1cccs1)Nc1sc2c(c1C(=O)O)CCCC2 17.8%
Cc1[nH]n(-c2ccccc2)c(=O)c1/C=N/NC(=O)c1cccc(F)c1 -0.8%
COc1cc(-c2cc(C(=O)Nc3ccc(N4CCOCC4)cc3)c3ccccc3n2)cc(OC)c1OC 21.8%
COc1cc(C(=O)Nc2ccc(-c3nc4cc(C)ccc4o3)c(O)c2)cc(OC)c1OC 13.8%
COc1ccc(-n2c(Cc3cccn3C)nnc2SCC(=O)Nc2cccc(Cl)c2)cc1 14.7%
CC(=O)NC(=C(Cl)Cl)S(=O)(=O)c1ccccc1 42.6%
Cn1c(N2CCN(c3ccccn3)CC2)nc2c1c(=O)n(Cc1ccc(Cl)cc1)c(=O)n2C 17.7%
O=[N+]([O-])c1ccc(O)c(/C=N/Nc2ncnc3c2cnn3-c2ccccc2)c1 46.3%
Cc1ccc(C)c(N2CCN(C(=S)Nc3ccc4nc(N5CCOCC5)cc(C)c4c3)CC2)c1 45.9%
Cc1cc(Cl)ccc1OCC(=O)Nc1ccccc1NS(=O)(=O)c1cccs1 21.7%
COc1ccc(NC(=O)C2CCN(c3ncnc4c3nc3n4CCCCC3)CC2)cc1Cl 43.2%
COc1ccccc1NS(=O)(=O)c1cccc(NC(=O)c2sc3ccccc3c2Cl)c1 39.2%
Cc1ccc(Oc2c(C(N)=O)cc([N+](=O)[O-])cc2[N+](=O)[O-])cc1 -11.8%
Cc1cc(C(=O)COc2cccnc2[N+](=O)[O-])c(C)n1Cc1ccco1 -11%
Cc1ccc(C2=NN(C(=O)CCl)C(c3cccs3)C2)o1 (stereo unspecified) 43.6%
CCOc1ccccc1N1CCN(C(=O)c2cc(-c3cc(OC)ccc3OC)nc3ccccc23)CC1 1.3%
Cn1c2ccccc2c(=O)c2c(=O)n(C3CCCCC3)c(-c3cccs3)nc21 23.4%
O=[N+]([O-])c1ccc(/C=N/NC(=S)Nc2ccc(Cl)cc2Cl)s1 31.8%
COc1ccc(-c2csc3nc(-c4ccccc4OC)oc(=O)c23)cc1 12.5%
COc1ccccc1NC(=O)CSc1nc2sc(C)c(C)c2c(=O)n1C 26.3%
CCc1cccc(NS(=O)(=O)c2csc(C(N)=O)c2)c1 23.5%
COc1ccccc1OCCCOc1cccc(/C=C2\SC(=O)NC2=O)c1 3.3%
CC(C)n1c(CN(C)Cc2ccccc2)nc2c1c(=O)n(C)c(=O)n2C 38.7%
O=C(Nc1nc(-c2ccccn2)cs1)c1ccc(Cl)s1 19.4%
Cc1ccc(-c2nnc(SCC(=O)Nc3ccccc3F)o2)cc1 37.8%
Clc1ccccc1/C=C/c1nc(-c2ccccn2)no1 -22.3%
COc1cccc(OCCn2cc(C(C)=O)c3ccccc32)c1 26.8%
Cc1ccc(Nc2nc(N)nc(CCl)n2)cc1 -3.9%
CCC(NC(=O)c1ccc2nc(Cc3ccc(OC)cc3)oc2c1)c1ccncc1 (stereo unspecified) 34%
Cc1ccc(O)c(C(=O)c2cc(C#N)c3nc4ccccc4n3c2)c1 33%
O=C(Nc1nnc(C2CC2)s1)c1cccc(S(=O)(=O)N2CCc3ccccc32)c1 9.3%
Cc1sc2ncnc(N3CCN(S(=O)(=O)c4ccc(Br)cc4)CC3)c2c1C 29.2%
CC1CCc2c(sc(NC(=O)c3cccs3)c2C(=O)O)C1 (stereo unspecified) -35.7%
CCc1nc(SCC(=O)N2c3ccccc3CC2C)c2c(C)c(C)sc2n1 (stereo unspecified) -10%
CN(C(=O)C(C)(C)C)c1ccc(OCC(=O)N2CCc3ccccc3C2)cc1 41.9%
COC(CN(C(=O)CCl)C(C(=O)NC1CCCC(C)C1C)c1ccc(C)cc1)OC (stereo unspecified) 15.4%
COc1ccc(CCN2CC(C(=O)N(C)CC(=O)Nc3cccc(F)c3)CC2=O)cc1OC (stereo unspecified) 21.5%
CC(=O)c1ccc(NC(=O)C2CCCN(c3ncnc4c3nc3n4CCCCC3)C2)cc1 (stereo unspecified) 22.3%
CC1Cc2cc(S(=O)(=O)N3CCN(c4ccc(Cl)cc4)CC3)ccc2N1C(=O)C1CC1 (stereo unspecified) 8.4%
C/C(Cl)=C/Cn1c(SC(C)C)nc2c1c(=O)[nH]c(=O)n2C -13.9%
Oc1cccc(/C=N/Nc2ccc(Cl)nn2)c1O -18%
CC(=O)c1cccc(NS(=O)(=O)c2ccc(NC(=O)N3CCCCC3)cc2)c1 19.3%
Cc1ccc(NS(=O)(=O)c2sc3ccc(Cl)cc3c2C)cc1 9.4%
CCOC(=O)N1CCN(C(=O)c2ccc3c(c2)N(C)C(=O)/C(=C\c2ccc(OCC)c(OC)c2)S3)CC1 21.6%
CC(C)c1ccc(-c2nnn(CCC(=O)O)n2)cc1 49.4%

inhibition, active:
Cc1ccc(-c2csc(=Nc3cccnc3)n2CCCn2ccnc2)cc1C 94.3%
C=CS(=O)(=O)c1ccc(Oc2ccc(S(=O)(=O)C=C)cc2)cc1 103%
Cc1ccc(-n2c(C)c([N+](=O)[O-])c3ccc(O)c(CN(C)C)c32)cc1 66.1%
Fc1ccccc1/C=N/Nc1nc(-c2ccccn2)nc2ccccc12 98.7%
Cc1ccc(S(=O)(=O)CC#CCOC(=O)c2ccc([N+](=O)[O-])cc2)cc1 91.4%
CCN1C/C(=C/c2cccc([N+](=O)[O-])c2)C(=O)/C(=C/c2cccc([N+](=O)[O-])c2)C1 106%
Cc1ccc(S(=O)(=O)Nc2ccc(O)c3ccccc23)c(C)c1 92.3%
O=C(Nc1ccc(N2CCN(c3ncccc3C(F)(F)F)CC2)nc1)c1cccs1 64.1%
O=C(Nc1nnc(-c2ccc3c(c2)CCCC3)o1)c1ccccc1 106%
COc1ccc(N(C(=O)CCl)C(C(=O)NC2CCCCC2)c2cccnc2)cc1 (stereo unspecified) 87.1%
Cc1ccc(-c2c3c(nc4sc(C(N)=O)c(N)c24)CCC3)cc1 82.9%
COc1ccccc1OCC(=O)OC/C(O)=C(\C#N)c1nc2ccccc2[nH]1 98.2%
COc1cc(/C=C2/CCC/C(=C\c3cc(O)c(OC)c(Cl)c3)C2=O)cc(Cl)c1O 108%
CC1=C/C(=N\OS(=O)(=O)c2ccccc2)C=CC1=O 57.4%
CCCN(CC(=O)Nc1ccccc1C)C(=O)CCl 93.3%
COc1ccc(-[n+]2c(C)cc(/C=C3\Sc4ccccc4N3C)cc2C)cc1 67%
COc1ccccc1CN(Cc1nc2ccccc2c(=O)[nH]1)S(=O)(=O)c1ccc2ccccc2c1 92.1%
O=C(NCc1cccs1)c1nc2c(nnn2Cc2ccccc2Cl)c(=O)[nH]1 98.2%
COc1ccc(NC(=O)/C(Cl)=C(/Cl)S(=O)(=O)Cc2ccccc2)cn1 92.3%
Cc1ccc2cccc(NS(=O)(=O)c3ccccc3)c2n1 62.8%
Cc1ccc2nc(-c3ccc4c(c3)OCCO4)cn2c1 51.3%
COc1ccc(C2(c3ccc(OC)cc3)NC(=O)N(CC(=O)Nc3ccc(C(N)=O)cc3)C2=O)cc1 59.3%
Cc1oc2c(c1C(=O)c1ccccc1)C(=O)C(=O)c1ccccc1-2 104%
O=C(/C=C/c1ccc([N+](=O)[O-])s1)N1CCCCC1 54.6%
O=C(NC(=C(Cl)Cl)S(=O)(=O)c1ccc(Cl)cc1)c1ccccc1 97.1%
Cc1ccccc1NC1=C/C(=N\S(=O)(=O)c2ccc(C(=O)O)cc2)c2ccccc2C1=O 104%
COc1ccc(CC(=O)Nc2ccncc2Cl)cc1 54%
CC(=O)n1c(Cl)c(NC(=O)CCl)c2ccccc21 82.1%
CC(C)(C)C1CCC2(CC1)C(C#N)=C(SCC(=O)Nc1ccccc1)NC(=O)C2C#N (stereo unspecified) 79%
COc1ccc(OC)c(CCNC(=O)Cn2nc(C)c3c(C)n(-c4ccc(C)cc4)nc3c2=O)c1 69.7%
CN(C)S(=O)(=O)c1cccc(NC(=O)CSc2cccc3cccnc23)c1 100%
C=CCSc1nsc(NC(=O)Nc2cccc(C(C)=O)c2)n1 85.2%
O=c1c2cc(Cl)ccc2nc(-c2ccc(Cl)c(Cl)c2)n1O 74.1%
Cc1ccc(C(=O)CN2C(=O)c3ccccc3S2(=O)=O)cc1 85.1%
CCCC(Oc1ccc(Br)cc1)c1nc2c3cc(OC)c(OC)cc3nc(=S)n2[nH]1 (stereo unspecified) 104%
Cc1ccc(NC(=O)/C=C/c2ccc([N+](=O)[O-])s2)c(C)c1 100%
CCn1c(Oc2ccccc2F)nc2c1c(=O)n(C)c(=O)n2C 69.1%
O=C(Nc1ccc(S(=O)(=O)N2CCCCC2)cc1)c1ccc(CN2CCc3ccccc3C2)cc1 59%
Cc1ccccc1Oc1cc(-n2ncc(Cl)c(Cl)c2=O)ncn1 103%
